Test results taken from publication PMC12864922, “TDP-43 directly inhibits mRNA accumulation in neurites through modulation of mRNA stability”.
Whole data set: some 9,900 sequences, median “r (bound/input frequency ratio)” near 0.7, cut for the highest 2% near 6.5. For the sample, the highest values were picked, then their nearest neighbours and some sequences at random.

B1: ENSMUSG00000061578.1485|Ksr2 (ssRNA)
RNA: GGGAGUUCUACAGUCCGACGAUCGCUUCGAUAUCCGCAUGCUAUGCAUAGGCAAGUAGAUGAAUGAAUAUGUGGGUAGAAGGGUGAGUGGGUGGAUGAAUGGAUGGAUAGGUUGGUAGGUUAAUGUAUUCGUGGAUGGGUGAAUGGAUGGAUGGAUAGAUAGAUGGGAAGGUGGAUGGACAGAUGGAUGGAUGGAUAGAUAGAUGGACAGGUGGUUGGUGGAUAAAUGAGUGAAUGAUUAUGUUGAUAGAUAUGUGGGUAGGCUGAAUGGGUGAAUGGAUAGAUCGAUGACUGGAUGGAGGGUCUCUUGCGGUCGCACUAGUGUGGAAUUCUCGGGUGUCAAGG
B2: ENSMUSG00000061578.1478|Ksr2 (ssRNA)
RNA: GGGAGUUCUACAGUCCGACGAUCGCUUCGAUAUCCGCAUGCUAGAUUUGUGAAUGAAUGGAUGAAUGGAUGGGUAGGUGGGUGGAUGCAUAGGCAAGUAGAUGAAUGAAUAUGUGGGUAGAAGGGUGAGUGGGUGGAUGAAUGGAUGGAUAGGUUGGUAGGUUAAUGUAUUCGUGGAUGGGUGAAUGGAUGGAUGGAUAGAUAGAUGGGAAGGUGGAUGGACAGAUGGAUGGAUGGAUAGAUAGAUGGACAGGUGGUUGGUGGAUAAAUGAGUGAAUGAUUAUGUUGAUAGAUAUGUGGGUAGCUCUUGCGGUCGCACUAGUGUGGAAUUCUCGGGUGUCAAGG
B3: ENSMUSG00000061578.1483|Ksr2 (ssRNA)
RNA: GGGAGUUCUACAGUCCGACGAUCGCUUCGAUAUCCGCAUGCUAUAGGUGGGUGGAUGCAUAGGCAAGUAGAUGAAUGAAUAUGUGGGUAGAAGGGUGAGUGGGUGGAUGAAUGGAUGGAUAGGUUGGUAGGUUAAUGUAUUCGUGGAUGGGUGAAUGGAUGGAUGGAUAGAUAGAUGGGAAGGUGGAUGGACAGAUGGAUGGAUGGAUAGAUAGAUGGACAGGUGGUUGGUGGAUAAAUGAGUGAAUGAUUAUGUUGAUAGAUAUGUGGGUAGGCUGAAUGGGUGAAUGGAUAGAUCGAUGACCUCUUGCGGUCGCACUAGUGUGGAAUUCUCGGGUGUCAAGG
B4: ENSMUSG00000061578.1486|Ksr2 (ssRNA)
RNA: GGGAGUUCUACAGUCCGACGAUCGCUUCGAUAUCCGCAUGCUAGGCAAGUAGAUGAAUGAAUAUGUGGGUAGAAGGGUGAGUGGGUGGAUGAAUGGAUGGAUAGGUUGGUAGGUUAAUGUAUUCGUGGAUGGGUGAAUGGAUGGAUGGAUAGAUAGAUGGGAAGGUGGAUGGACAGAUGGAUGGAUGGAUAGAUAGAUGGACAGGUGGUUGGUGGAUAAAUGAGUGAAUGAUUAUGUUGAUAGAUAUGUGGGUAGGCUGAAUGGGUGAAUGGAUAGAUCGAUGACUGGAUGGAGGGUGGGUGACUCUUGCGGUCGCACUAGUGUGGAAUUCUCGGGUGUCAAGG
B5: ENSMUSG00000061578.1484|Ksr2 (ssRNA)
RNA: GGGAGUUCUACAGUCCGACGAUCGCUUCGAUAUCCGCAUGCUAGGUGGAUGCAUAGGCAAGUAGAUGAAUGAAUAUGUGGGUAGAAGGGUGAGUGGGUGGAUGAAUGGAUGGAUAGGUUGGUAGGUUAAUGUAUUCGUGGAUGGGUGAAUGGAUGGAUGGAUAGAUAGAUGGGAAGGUGGAUGGACAGAUGGAUGGAUGGAUAGAUAGAUGGACAGGUGGUUGGUGGAUAAAUGAGUGAAUGAUUAUGUUGAUAGAUAUGUGGGUAGGCUGAAUGGGUGAAUGGAUAGAUCGAUGACUGGAUGCUCUUGCGGUCGCACUAGUGUGGAAUUCUCGGGUGUCAAGG
B6: ENSMUSG00000061578.1480|Ksr2 (ssRNA)
RNA: GGGAGUUCUACAGUCCGACGAUCGCUUCGAUAUCCGCAUGCUAAAUGGAUGAAUGGAUGGGUAGGUGGGUGGAUGCAUAGGCAAGUAGAUGAAUGAAUAUGUGGGUAGAAGGGUGAGUGGGUGGAUGAAUGGAUGGAUAGGUUGGUAGGUUAAUGUAUUCGUGGAUGGGUGAAUGGAUGGAUGGAUAGAUAGAUGGGAAGGUGGAUGGACAGAUGGAUGGAUGGAUAGAUAGAUGGACAGGUGGUUGGUGGAUAAAUGAGUGAAUGAUUAUGUUGAUAGAUAUGUGGGUAGGCUGAAUGGGUGCUCUUGCGGUCGCACUAGUGUGGAAUUCUCGGGUGUCAAGG
B7: ENSMUSG00000061578.1482|Ksr2 (ssRNA)
RNA: GGGAGUUCUACAGUCCGACGAUCGCUUCGAUAUCCGCAUGCUAGAUGGGUAGGUGGGUGGAUGCAUAGGCAAGUAGAUGAAUGAAUAUGUGGGUAGAAGGGUGAGUGGGUGGAUGAAUGGAUGGAUAGGUUGGUAGGUUAAUGUAUUCGUGGAUGGGUGAAUGGAUGGAUGGAUAGAUAGAUGGGAAGGUGGAUGGACAGAUGGAUGGAUGGAUAGAUAGAUGGACAGGUGGUUGGUGGAUAAAUGAGUGAAUGAUUAUGUUGAUAGAUAUGUGGGUAGGCUGAAUGGGUGAAUGGAUAGAUCCUCUUGCGGUCGCACUAGUGUGGAAUUCUCGGGUGUCAAGG
B8: ENSMUSG00000061578.1479|Ksr2 (ssRNA)
RNA: GGGAGUUCUACAGUCCGACGAUCGCUUCGAUAUCCGCAUGCUAUGAAUGAAUGGAUGAAUGGAUGGGUAGGUGGGUGGAUGCAUAGGCAAGUAGAUGAAUGAAUAUGUGGGUAGAAGGGUGAGUGGGUGGAUGAAUGGAUGGAUAGGUUGGUAGGUUAAUGUAUUCGUGGAUGGGUGAAUGGAUGGAUGGAUAGAUAGAUGGGAAGGUGGAUGGACAGAUGGAUGGAUGGAUAGAUAGAUGGACAGGUGGUUGGUGGAUAAAUGAGUGAAUGAUUAUGUUGAUAGAUAUGUGGGUAGGCUGAACUCUUGCGGUCGCACUAGUGUGGAAUUCUCGGGUGUCAAGG
B9: ENSMUSG00000061578.1481|Ksr2 (ssRNA)
RNA: GGGAGUUCUACAGUCCGACGAUCGCUUCGAUAUCCGCAUGCUAUGAAUGGAUGGGUAGGUGGGUGGAUGCAUAGGCAAGUAGAUGAAUGAAUAUGUGGGUAGAAGGGUGAGUGGGUGGAUGAAUGGAUGGAUAGGUUGGUAGGUUAAUGUAUUCGUGGAUGGGUGAAUGGAUGGAUGGAUAGAUAGAUGGGAAGGUGGAUGGACAGAUGGAUGGAUGGAUAGAUAGAUGGACAGGUGGUUGGUGGAUAAAUGAGUGAAUGAUUAUGUUGAUAGAUAUGUGGGUAGGCUGAAUGGGUGAAUGGACUCUUGCGGUCGCACUAGUGUGGAAUUCUCGGGUGUCAAGG
B10: ENSMUSG00000028439.39|Fam219a|34:40 (ssRNA)
RNA: GGGAGUUCUACAGUCCGACGAUCGCUUCGAUAUCCGCAUGCUACAUUGCUUCCUCCUAUGGUAGGACGUGUACCUCACACACAUCAAGGAGCCGGAGAAACCAAAACCGGGUCUGUCUCCAGCCCCGGGGCUGAGGAGGGGUGGGCACUGUUUGUUCGGUUACUUGGGGGGAACCACACCCAAGCACCCUGCCACCUCUCCUAUAGCUGCAGUCAGGGGGGCAGCACUGAAGGCCAGGAGGCCAAAUGUAAGCGUUGGGUGAAGGGAUCACAGGGCCGGAAGGUUGGCCCCAGCCAGUGAAGCCUCUUGCGGUCGCACUAGUGUGGAAUUCUCGGGUGUCAAGG
B11: ENSMUSG00000043670.69|Diras1|133:138 (ssRNA)
RNA: GGGAGUUCUACAGUCCGACGAUCGCUUCGAUAUCCGCAUGCUACCAUUCUAUCUGCACCCCACAACCACACACUGGAGGUUUGAUCCCUGUGGAUCUGAAAACAGGGACCUGGCUAAGGAACUGCUCAUCCCAGUCAGGCCCAGAGAGGUUACCUUGCCUCUCCAUCUCUGUCCCACACACCCCAGCCAUGCCCACUGUCCCUGUCCCUCACAUUCUAUCACUGUGACCUCUGGGGAGUGCCCAUUGACCUCAUCUUCCUUCACUAAUAUCUUAUUUCUUUCACCUGAUCCUGUCCUUUCCCCCUCUUGCGGUCGCACUAGUGUGGAAUUCUCGGGUGUCAAGG
B12: ENSMUSG00000028439.112|Fam219a (ssRNA)
RNA: GGGAGUUCUACAGUCCGACGAUCGCUUCGAUAUCCGCAUGCUACAAAGGGAUACUGUCUCUCCAUUAGAUAACUCCUUCCACUGUCUCCCUCCCCCGCUUUCUUACUUUCUGAGGGUUGGGAAGGUAAGAUGGGCCUUAGAGAGAAGCCAGGUUUGGGGAUGGUAUGACCUGUUCUCACCGGUCUCUAACCAGUGCAUCUGUCUCUCUGCCUCAUCCCCACACCGCCCUGCCACCCCCAGUCUUCUGUCUAUUGGUUCCAGGCUGGAAGCAAGAGAUAAGGCUGGCCUCCUGUGCCCCAUUGCCUCUUGCGGUCGCACUAGUGUGGAAUUCUCGGGUGUCAAGG
B13: ENSMUSG00000032194.3|Kank2 (ssRNA)
RNA: GGGAGUUCUACAGUCCGACGAUCGCUUCGAUAUCCGCAUGCUAUCAGACUACGAGAGUCCGGCUUCGUCUUCAGCCGAGGAGUGAAUACAGGGAGGAGCCAGUGAGUCCCCCAGGACCCACCAGCCACAAGCCACGCAUCAAACCGUCCCUCCUCCAUCCCUCUGUCCCAUUCUGCCUCGGCAUUCCUCAGCCCCUGAACUUCCCUGAGGGAGCCCUGACAUCUACCAGGCUCAAGCUCCUGGAAGCCUUUCCCAGCACCCUGGGUUCAAAGCCAGAAAGCCAAGCUACAUUCUCCUCCCAGUCUCUUGCGGUCGCACUAGUGUGGAAUUCUCGGGUGUCAAGG

What follows are binders tested against TDP-43 (Homo sapiens, UniProt Q13148 1-414) (assay: RNA Bind-n-Seq with designed 260-mer pool; 25 mM Tris-HCl, 150 mM KCl, 3 mM MgCl2, BSA (printed 500 mg/mL), 20 units/mL SUPERase IN; pH not stated; 500 nM RNA pool, 1 h, 4 C; TDP-43 5, 50, 500 nM; high values mean tight binding). Conditions: protein: recombinant; tags: SBP (GST cleaved off with PreScission; pGEX-GST-SBP).
TDP-43, sequence (Q13148 whole entry): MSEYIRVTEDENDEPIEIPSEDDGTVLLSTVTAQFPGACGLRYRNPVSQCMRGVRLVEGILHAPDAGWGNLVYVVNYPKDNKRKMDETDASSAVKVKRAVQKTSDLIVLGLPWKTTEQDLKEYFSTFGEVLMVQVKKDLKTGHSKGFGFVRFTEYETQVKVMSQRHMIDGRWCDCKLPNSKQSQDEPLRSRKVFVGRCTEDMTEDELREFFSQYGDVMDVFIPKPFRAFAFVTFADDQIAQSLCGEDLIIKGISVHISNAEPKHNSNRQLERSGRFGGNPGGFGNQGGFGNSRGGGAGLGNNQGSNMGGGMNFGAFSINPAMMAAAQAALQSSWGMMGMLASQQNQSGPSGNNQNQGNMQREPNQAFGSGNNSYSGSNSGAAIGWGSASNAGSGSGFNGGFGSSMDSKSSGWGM
Summary of the method: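 The incubation lasted 1 h at 4 °C and used 500 nM of an in vitro-transcribed 260-nt 3′ UTR oligo pool with recombinant SBP-tagged TDP-43 at 5, 50 or 500 nM immobilized on streptavidin beads. It took place in 25 mM Tris-HCl, 150 mM KCl, 3 mM MgCl2, BSA and SUPERase IN. Bound RNA was washed, eluted with biotin, converted to cDNA, PCR-amplified and sequenced to give R, each oligo's normalized abundance in the bound sample divided by that in input. Two independent protein batches provided the duplicates.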
For B1, the binding signal was 5.62 R (bound/input frequency ratio).
For B2, the binding signal was 4.77 R (bound/input frequency ratio).
B3 was tested, and the binding signal was 4.53 R (bound/input frequency ratio).
With B4 the binding signal was 5.39 R (bound/input frequency ratio).
In the case of B5, the binding signal is reported as 6.89 R (bound/input frequency ratio).
In the case of B6, the binding signal is reported as 7.65 R (bound/input frequency ratio).
For B7, the binding signal was 7 R (bound/input frequency ratio).
With B8 the binding signal was 5.48 R (bound/input frequency ratio).
B9 was tested, and the binding signal was 5.98 R (bound/input frequency ratio).
For B10, the binding signal was 1.29 R (bound/input frequency ratio).
B11 was tested, and the binding signal was 2.03 R (bound/input frequency ratio).
For B12, the binding signal was 0.71 R (bound/input frequency ratio).
For B13, the binding signal was 1.4 R (bound/input frequency ratio).
